Composite z-score, z-score and composite Z-score data for five molecules are collected here from PubChem BioAssay.

For assay [1], the system named is Human papillomavirus type 1a protein E7 (residues 44-93). Put plainly: small molecules binding HPV E7 44-93 – biochemical, small-molecule microarray, residues 44-93, 635 nm fluorescence, primary screen (AID 1108).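 Also: E7 fragment applied at 1 µg/mL in TBST for 1 h at 4 C; score combines spot fluorescence with its signal to noise ratio.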 The following applies: fluorescence 635 nm, higher = more signal.
Assay [2] is described as follows: hepatitis C replication reporter changes, two-sided – Huh7 cells, luciferase reporter, HCV replication inhibitor project, primary screen (AID 1109).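 Also: huh7 hepatoma cells harbouring a luciferase neomycin HCV replicon reporter; luciferase luminescence as measure of HCV replicon replication; test concentration not given here.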 The note with it: Huh7 HCV replicon luciferase reporter, 48 h; higher = more signal.
The target of assay [3] is Left-right determination factor 2 (Homo sapiens) (UniProt O00292). Put plainly: small molecules binding LEFTY2 protein – biochemical, small-molecule microarray, 635 nm fluorescence scan, primary screen (AID 1110). The following applies: higher = more signal.
Chain of Left-right determination factor 2 (Homo sapiens) (O00292 whole entry, looked up): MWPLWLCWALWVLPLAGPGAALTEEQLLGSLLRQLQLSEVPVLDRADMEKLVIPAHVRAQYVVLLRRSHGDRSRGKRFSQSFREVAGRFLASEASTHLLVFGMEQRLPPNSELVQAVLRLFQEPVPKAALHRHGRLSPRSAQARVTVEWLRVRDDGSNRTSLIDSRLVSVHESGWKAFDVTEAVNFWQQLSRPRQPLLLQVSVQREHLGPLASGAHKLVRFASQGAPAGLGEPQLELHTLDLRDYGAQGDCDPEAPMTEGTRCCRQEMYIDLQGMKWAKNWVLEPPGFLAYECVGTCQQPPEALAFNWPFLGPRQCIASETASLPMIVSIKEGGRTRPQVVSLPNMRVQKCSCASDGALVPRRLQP
In assay [4] the target is Calmodulin-1 (Homo sapiens) (UniProt P0DP23). Put plainly: small molecules binding calmodulin-1 with EGTA – biochemical, small-molecule microarray, Cy5-labelled CALM1, profiling panel (AID 1111).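 Also: labelled calmodulin applied in Tris saline Tween buffer holding calcium plus EGTA and DTT.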 The note with it: Cy5-CALM1 binding fluorescence, higher = more signal.
Assay [5] shares this target. Put plainly: small molecules binding Ca-loaded calmodulin-1 – biochemical, small-molecule microarray, Cy5-labelled CALM1, plus calcium, artefact control for SMM control-protein annotation, profiling panel (AID 1112).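 Also: score merges spot fluorescence with signal to noise from triplicate slides.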 The following applies: Cy5-CALM1 binding fluorescence, higher = more signal.
The nature of assay [6]: probe aWnt5a binding to arrayed compounds – biochemical, biotinylated probe, 635/667 nm fluorescence, primary screen (AID 1113).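 Also: score merges 667 nm fluorescence intensity with signal-to-noise per printed feature.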 The note with it: small-molecule microarray, higher = more signal.
Assay [7] is described as follows: probe aShh binding to arrayed compounds – biochemical, biotinylated probe, 635/667 nm fluorescence, primary screen (AID 1114).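 Also: probe is biotin-labelled aShh protein from a stem cell growth factor screen; measures binding of labelled protein to compounds printed on the slide; score merges feature fluorescence at 667 nm with signal-to-noise.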 The following applies: small-molecule microarray, higher = more signal.
The nature of assay [8]: probe aNog binding to arrayed compounds – biochemical, biotinylated probe, 635/667 nm fluorescence, primary screen (AID 1115).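 Also: probe is biotinylated aNog protein used at 0.15 µg/mL for 1 h at 4 C; z-score combines 667 nm fluorescence of each spot with its signal to noise.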 The note with it: small-molecule microarray, higher = more signal.
For assay [9], the target named is Torsin-1A-interacting protein 1 (Homo sapiens) (UniProt Q5JTV8). Nature of the assay: compound microarray binding of lysate hLAP1 – cell lysate, small-molecule microarray, COS7 lysate, 635/667 nm fluorescence, primary screen (AID 1116). The note with it: 635 nm fluorescence, higher = more signal.
Chain of Torsin-1A-interacting protein 1 (Homo sapiens) (Q5JTV8 whole entry, looked up): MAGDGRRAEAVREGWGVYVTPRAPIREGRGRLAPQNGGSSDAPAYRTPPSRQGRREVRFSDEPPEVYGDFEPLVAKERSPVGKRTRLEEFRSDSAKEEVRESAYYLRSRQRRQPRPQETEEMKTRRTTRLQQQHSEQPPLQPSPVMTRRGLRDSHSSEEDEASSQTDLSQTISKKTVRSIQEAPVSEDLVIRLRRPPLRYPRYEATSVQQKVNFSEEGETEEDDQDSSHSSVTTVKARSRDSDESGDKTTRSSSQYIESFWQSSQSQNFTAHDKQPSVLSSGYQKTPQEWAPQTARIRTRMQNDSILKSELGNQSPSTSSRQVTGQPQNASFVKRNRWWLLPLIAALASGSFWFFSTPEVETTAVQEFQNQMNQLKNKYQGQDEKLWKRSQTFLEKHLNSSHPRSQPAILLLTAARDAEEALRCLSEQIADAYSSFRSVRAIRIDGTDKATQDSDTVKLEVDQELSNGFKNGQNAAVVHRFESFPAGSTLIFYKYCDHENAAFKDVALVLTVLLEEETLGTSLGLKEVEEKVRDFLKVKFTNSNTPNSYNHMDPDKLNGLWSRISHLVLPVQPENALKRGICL
The target in assay [10] is Alpha-bungarotoxin (Bungarus multicinctus) (UniProt P60615). Nature of the assay: compounds binding labelled alpha-BTX control protein – biochemical, small-molecule microarray, Alexa647 label, 635/667 nm fluorescence, artefact control for SMM control protein annotation, profiling panel (AID 1117). The following applies: alpha-BTX-A647 binding fluorescence, higher = more signal.
Chain of Alpha-bungarotoxin (Bungarus multicinctus) (P60615 whole entry, looked up): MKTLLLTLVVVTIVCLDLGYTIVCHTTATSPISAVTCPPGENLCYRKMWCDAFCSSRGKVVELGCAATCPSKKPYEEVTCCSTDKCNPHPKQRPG

Assay [11] addresses Albumin (Bos taurus) (UniProt P02769). Nature of the assay: compounds binding labelled BSA control protein – biochemical, small-molecule microarray, Alexa647 label, 635/667 nm fluorescence, artefact control for SMM control protein annotation, profiling panel (AID 1118).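 Also: score merges 667 nm emission intensity and signal-to-noise per printed compound spot.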 The note with it: BSA-A647 binding, fluorescence 635 nm, higher = more signal.
The nature of assay [12]: probe aXIP binding to arrayed compounds – biochemical, NeuroSMM set, 635/667 nm fluorescence, primary screen (AID 1119).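 Also: probe is the protein aXip251-270 applied at 1 µg/mL to compound-printed slides; binding of probe to printed compounds measured as 667 nm fluorescence plus signal to noise.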 The following applies: small-molecule microarray, higher = more signal, called active from +8 up or from −8 down.
Assay [13] in a line: probe aNOTCH3 binding on compound microarray – biochemical, small-molecule microarray, 635/667 nm fluorescence, primary screen (AID 1120).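 Also: probe is a biotin-tagged antibody raised against NOTCH3 rather than NOTCH3 protein; score merges spot fluorescence near 667 nm with spot signal to noise.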 The note with it: higher = more signal.
The nature of assay [14]: probe aNOTCH2 binding on compound microarray – biochemical, small-molecule microarray, 635/667 nm fluorescence, primary screen (AID 1121).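 Also: score merges feature fluorescence read at 667 nm with its signal to noise.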 The note with it: higher = more signal.
The target in assay [15] is Carbonic anhydrase 2 (Homo sapiens) (UniProt P00918). Put plainly: compounds binding carbonic anhydrase 2 – biochemical, small-molecule microarray, Alexa647-labelled CAII, profiling panel (AID 1122). The note with it: CAII-A647 binding fluorescence, higher = more signal.
Assay [16] is described as follows: COS7 lysate on small-molecule microarray, probe aHis, 635 nm (AID 1123).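 Also: z-score combines 667nm fluorescence intensity with signal-to-noise per printed compound spot.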 The following applies: COS7 cell lysate, fluorescence, higher = more signal.
Assay [17] is described as follows: probe aLAP1 signal on lysate-treated microarray – cell lysate, small-molecule microarray, COS7 lysate, primary screen (AID 1124).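 Also: lysate comes from COS7 cells expressing LAP1 and is applied at 0.3 µg/mL; score merges spot fluorescence near 667 nm with signal-to-noise over triplicate slides.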 The following applies: probe aLAP1, fluorescence, higher = more signal.
Assay [18] concerns Sam68 (KHDRBS1). Nature of the assay: compounds binding KHDRBS1 protein – biochemical, small-molecule microarray, 635 nm fluorescence, primary screen (AID 1125).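 Also: score merges 667 nm channel intensity with signal to noise over triplicate slides.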 The following applies: higher = more signal.
Assay [19] has as its system Chordin-like protein 2 (CHRDL2). Put plainly: compounds binding chordin-like 2 – biochemical, small-molecule microarray, 635 nm fluorescence, primary screen (AID 1126).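 Also: printed compound slides probed with Chrdl2 protein at 4 µg/mL for 1 h at 4 C; score merges 667 nm emission intensity with signal to noise over three replicate slides.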 The following applies: fluorescence 635 nm, higher = more signal.
Assay [20] concerns the target Concanavalin-A (Canavalia ensiformis) (UniProt P02866). Nature of the assay: compounds binding concanavalin A lectin – biochemical, small-molecule microarray, Alexa647 label, 635 nm, artefact control for SMM control protein annotation, primary screen (AID 1127).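 Also: z combines 667 nm emission intensity with signal-to-noise across three replicate slides.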 The following applies: ConA-A647 binding fluorescence, higher = more signal.

Activity calls are given as the source filed them.

Chain of Concanavalin-A (Canavalia ensiformis) (P02866 whole entry, looked up): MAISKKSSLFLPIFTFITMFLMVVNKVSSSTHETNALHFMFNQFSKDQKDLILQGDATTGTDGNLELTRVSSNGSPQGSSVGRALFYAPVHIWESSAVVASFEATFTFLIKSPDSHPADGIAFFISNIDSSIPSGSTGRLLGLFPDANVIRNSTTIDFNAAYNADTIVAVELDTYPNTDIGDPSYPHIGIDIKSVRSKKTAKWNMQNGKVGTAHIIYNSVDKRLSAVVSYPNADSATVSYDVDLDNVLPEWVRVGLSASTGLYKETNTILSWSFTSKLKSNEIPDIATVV
Chain of Albumin (Bos taurus) (P02769 whole entry, looked up): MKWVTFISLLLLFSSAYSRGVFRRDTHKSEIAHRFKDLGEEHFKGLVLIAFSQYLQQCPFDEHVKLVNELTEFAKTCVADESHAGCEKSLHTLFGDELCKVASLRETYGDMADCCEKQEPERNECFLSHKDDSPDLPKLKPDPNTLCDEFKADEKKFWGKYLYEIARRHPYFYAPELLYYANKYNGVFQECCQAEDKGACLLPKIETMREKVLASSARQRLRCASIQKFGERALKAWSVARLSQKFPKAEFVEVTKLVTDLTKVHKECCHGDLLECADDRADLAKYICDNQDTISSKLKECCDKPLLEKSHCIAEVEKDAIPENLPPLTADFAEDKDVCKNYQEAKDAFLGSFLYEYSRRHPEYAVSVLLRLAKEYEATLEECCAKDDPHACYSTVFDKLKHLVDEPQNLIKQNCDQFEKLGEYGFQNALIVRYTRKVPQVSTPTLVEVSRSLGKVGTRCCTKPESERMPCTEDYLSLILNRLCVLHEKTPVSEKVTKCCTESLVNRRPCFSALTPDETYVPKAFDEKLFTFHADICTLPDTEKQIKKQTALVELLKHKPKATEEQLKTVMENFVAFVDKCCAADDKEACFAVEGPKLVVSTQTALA

`CN(C)CCCNC(=O)[C@@]1(Cc2ccccc2I)c2ccccc2C(=O)N(Cc2ccccc2C(F)(F)F)[C@H]1c1ccc(CO)cc1`: the composite z-score in assay [1] is 0.973; in assay [3], -1.2; in assay [4] it was -0.327; in assay [5], -0.149; in assay [6], -0.176; in [7] it was -0.138. Further, the composite z-score in assay [8] was 0.612; in assay [9], 0.283; in assay [10], 0.376; in assay [11], -0.212; in assay [13], -0.286; in assay [14], -0.146. Moreover, the composite z-score in assay [15] was 0.662; in [16] it was 2.4; in assay [17], 0.557; in [18] it was 1.02; in assay [19] it was -1.07; in [20], -0.17. In addition, in assay [2], the z-score was -3.4. Moreover, the composite Z-score in assay [12] is 0.179 (inactive).
With `COCCOC(=O)N1C(=O)[C@@]2(c3cc(C#CCNC(N)=O)ccc31)[C@H](c1ccc(O)cc1)N1[C@H](c3ccccc3)[C@H](c3ccccc3)OC(=O)[C@H]1[C@@H]2C(=O)NC[C@H](O)c1ccccc1`, the composite z-score in assay [1] was 0.83; in assay [3], 0.952; in [4], 0.288; in assay [5] it was 0.0058; in assay [6], 0.0026; in [7] it was -0.119. The composite z-score in [8] was -0.287; in assay [9], 1.1; in assay [10], 0.834; in assay [11] it was -0.302; in [13], 0.108; in assay [14], -0.0165. The composite z-score in [15] was 0.044; in assay [16], 0.956; in assay [17] it was 0.608; in assay [18] it was 1.13; in [19], 1.38; in assay [20] it was 1.16. In assay [2], this molecule had a z-score of -0.703. Further, in assay [12], the composite Z-score is 0.297 (inactive).
As for `CCCNC(=O)[C@@H]1c2ccccc2C(=O)N(Cc2ccccc2)[C@H]1c1ccc(CO)cc1`, the composite z-score was 0.656 in assay [1]; -0.595 in [3]; -0.0977 in assay [4]; -1.35 in [5]; -0.152 in assay [6]; -0.138 in [7]. Moreover, the composite z-score in assay [8] was -0.216; in [9], 0.142; in [10], 0.918; in assay [11] it was -0.271; in [13], 0.0631; in assay [14], -0.0715. Besides, the composite z-score is 0.202 in assay [15]; 1.1 in assay [16]; -0.036 in assay [17]; 0.22 in assay [18]; -0.592 in assay [19]; 1.01 in [20]. Also, the z-score in assay [2] is -0.481. The composite Z-score in assay [12] was 0.842 (inactive).
For `COc1ccc([Si](C)(C)[C@@H]2[C@@H](CCn3cc([C@H](O)c4ccccc4)nn3)O[C@]3(C(=O)N(Cc4cccc(N5CCOC5=O)c4)c4ccccc43)[C@H]2C)cc1`, the composite z-score was -0.362 in assay [1]; -1.47 in assay [3]; -0.13 in assay [4]; 0.78 in assay [5]; -0.202 in [6]; -0.117 in assay [7]. The composite z-score in assay [8] is -0.256; in assay [9] it was -0.0689; in [10], -0.85; in assay [11], -0.424; in assay [13], -0.259; in [14] it was -0.175. For the same molecule, the composite z-score is -0.208 in [15]; -0.359 in assay [16]; -0.0364 in [17]; -0.217 in [18]; -1.14 in assay [19]; -0.348 in [20]. The molecule also yielded a z-score in assay [2] of -2.64. In addition, in assay [12], the composite Z-score was 0.25 (inactive).
As to `CC(C)(C)OC(=O)CC[C@@]1(C(=O)O)N=C(c2ccc(OCCCO)cc2)O[C@@H]1c1ccccc1N=[N+]=[N-]`, the composite z-score was 0.884 in assay [1]; -0.486 in assay [3]; 1.64 in assay [4]; 1.07 in assay [5]; 0.0711 in assay [6]; 0.309 in assay [7]. In addition, the composite z-score in assay [8] amounted to 0.58; in assay [9], 1.06; in assay [10], 1.15; in [11], 0.933; in [13], 0.39; in assay [14], 0.0309. The composite z-score in [15] is 0.72; in [16], 1.27; in [17], 0.298; in [18], 1.12; in [19] it was -0.734; in assay [20] it was 0.648. The molecule further had a z-score in assay [2] of 2.94. Further, the composite Z-score in [12] is 0.0589 (inactive).
